Compound activity: PubChem, National Center for Advancing Translational Sciences (NCATS)
HT1080-NT tox: kills 2HG-producing HT-1080-NT fibrosarcoma cells; AID 686970; Potency, µM (series often up to 46.1 µM), without a hit: top-dose activity, negative = less viability, most hits filed as cytotoxic; HT-1080-NT fibrosarcoma viability, CellTiter-Glo ATP luminescence, 48 h; 360,000 compounds, 1.6% hits;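 further: NT is the 2HG producing partner of a matched IDH1 knockdown line; potency means the concentration at half of the fitted maximal effect; 0% = DMSO-treated cells and -100% = media-only wells without cells; nearly all actives have a fitted effect of over 55% in size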
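A 48-hour cytotoxicity screen used HT-1080-NT cells plated 2 hours before compound delivery. ATP-based CellTiter-Glo luminescence measured viability, normalized to DMSO and no-cell controls.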
DT40 TDP1 CPT: growth inhibition of DT40 Tdp1-/-;hTDP1 cells with camptothecin (screen for TDP1 inhibitors) | chicken DT40 Tdp1-/-;hTDP1 cells + 20 nM CPT, ATP luminescence, 48 h | Potency, µM (doses to about 46.2 µM), inactives show top-dose activity change, negative = growth inhibition, usual class: inhibitors | 420,000 compounds, 12% hits | AID 686979; further: potency means the concentration at half of the fitted maximal effect; nearly all actives have a fitted effect of over 55% in size
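Chicken DT40 Tdp1-/- cells stably complemented with human TDP1 were seeded at 400 cells/well in medium containing 20 nM camptothecin, exposed to pin-transferred compounds, and grown at 37 °C for at least 48 hr. Viability was read as ATP luminescence.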
HT1080 IDH1KD tx: toxicity to HT-1080 IDH1 knockdown cells (counter line); Potency, µM (top dose mostly 46.1 µM), without a hit: top-dose activity, negative = toxicity, hits mostly cytotoxic; HT-1080 IDH1 knockdown viability, ATP luminescence, 48 h; 360,000 compounds, 2% hits; AID 686971;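 further: potency means the concentration at half of the fitted maximal effect; 0% = DMSO wells and -100% = cell-free medium wells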
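HT-1080-IDH1KD cells (IDH1 knocked down), 750/well in RPMI with 5% FBS, treated with compound 48 h at 37 degrees C. Viability by CellTiter-Glo luminescence, normalised to DMSO and no-cell wells; concentration-response curves classed.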
ELG1 repair inh: blocks ELG1-dependent DNA repair in HEK293T cells; 330,000 compounds, 2.3% hits; AID 504467; Potency, µM (series often up to 46.1 µM), inactives show top-dose activity change, negative = inhibition, usual class: inhibitors; HEK293T ELG1-luciferase reporter, luminescence, 16 h; DNA damage induced by 5-fluorouridine; further: potency means the concentration at half of the fitted maximal effect; nearly all actives have a fitted effect of over 55% in size
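Step one: seed 2,000 cells per well. Step two: pin-transfer compound or DMSO alongside 5-fluorouridine. Step three: incubate 16 hr, 37 °C, 5% CO2. Step four: add ONE-Glo, wait 30 min, read luminescence.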
DT40 TDP1 no CPT: qHTS for Inhibitors of human tyrosyl-DNA phosphodiesterase 1 (TDP1): qHTS in cells in absence of CPT | DT40 Tdp1-/- hTDP1 cells, no CPT, ATP luminescence, 48 h | Potency, µM (top dose mostly 46.2 µM), without a hit: at the top dose activity change, negative = growth inhibition, actives largely listed as inhibitors | 420,000 compounds, 15% hits | AID 686978, 2013; further: potency means the concentration at half of the fitted maximal effect; nearly all actives have a fitted effect of over 55% in size
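Stably hTDP1-transfected Tdp1-null chicken DT40 cells were treated with library compounds minus camptothecin and grown for at least 48 hr at 37 °C, after which cellular ATP was quantified by luminescence.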
IL1B secr inh: inhibitors of inflammasome signaling (IL-1 beta secretion); 360,000 compounds, 4.7% hits; THP-1 LPS/ATP IL-1B secretion, AlphaLISA, 16 h; active compounds read low; AID 743279; activity change, % at 57.5 µM; in the data active means activity change below about -50%; inconclusive means mostly about -30% to -49%
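Secreted IL-1B measured by AlphaLISA bead assay after 16 h compound exposure of THP-1 cells; compounds (final up to 57.5 uM) added 1 h before LPS (250 ng/mL) and ATP (1.25 mM) stimulation; lower signal means less secretion.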
Active calls of the source: *; ! = not active in a repeat; [ ] = another dose, or the depositor's remark. In the library only some 19% were active in any assay of this set; here they are far more common. Unless noted, the call rests on the fitted dose curve; in most records, active means well fitted curve in the direction sought with a large enough effect; inconclusive means small, poorly fitted or top-dose-only effect, or another doubt; inactive means no such curve, though single readings can be large; an effect the other way counts as inactive or inconclusive. Unless noted, on the % scale 0 is the no-effect control and ±100 the full control effect.

For CCC1(CCC(C)C)C(=O)NC(=O)NC1=O the results were DT40 TDP1 CPT inconclusive and DT40 TDP1 no CPT -28%[92.5 µM].
COc1cccc(NC(=O)C2CCN(S(=O)(=O)c3cc(-c4noc(C)n4)ccc3C)CC2)c1 was read as DT40 TDP1 CPT 18µM* and DT40 TDP1 no CPT 18µM*.
`O=NN1CCCCC1` gave HT1080-NT tox inconclusive, DT40 TDP1 CPT 17%, HT1080 IDH1KD tx 17%, ELG1 repair inh 6%, DT40 TDP1 no CPT 15% and IL1B secr inh 7.
For CCOP1(=S)Oc2cc3c(cc2C(C(=O)OC)(C(F)(F)F)O1)OCO3 (centres undefined) the results were HT1080-NT tox 5%, DT40 TDP1 CPT 13µM*, HT1080 IDH1KD tx 4%, ELG1 repair inh 5%, DT40 TDP1 no CPT inconclusive and IL1B secr inh -5.
O=C1NC2C(O)C(O)C(O)C(O)C2c2cc3c(c(O)c21)OCO3 (centres undefined) was read as HT1080-NT tox 0.46µM*, DT40 TDP1 CPT 0.16µM*, HT1080 IDH1KD tx 0.23µM*, DT40 TDP1 no CPT 0.073µM* and IL1B secr inh -103*.
`O=C1NC2C(=CC(O)C(O)C2O)c2cc3c(c(O)c21)OCO3` (centres undefined) gave HT1080-NT tox 0.73µM*, DT40 TDP1 CPT 0.058µM*, HT1080 IDH1KD tx 0.15µM*, DT40 TDP1 no CPT 0.092µM* and IL1B secr inh -117*.
For O=C1NC[C@H](CCCCN2C[C@@H](Cc3ccccc3)N(CC3CCCCC3)C(=O)C2=O)N(CCC2CCCCC2)C1=O the results were HT1080-NT tox -20%, DT40 TDP1 CPT 18µM*, HT1080 IDH1KD tx -25%, DT40 TDP1 no CPT 13µM* and IL1B secr inh -1.
CC(C)C[C@H]1CN(CCCC[C@H]2CNC(=O)C(=O)N2CCC2CCCCC2)C(=O)C(=O)N1CCC1CCCCC1 was read as HT1080-NT tox 1%, DT40 TDP1 CPT inconclusive, HT1080 IDH1KD tx 23µM*, DT40 TDP1 no CPT 21µM* and IL1B secr inh 8.
`CC(=O)O[C@H]1CCC2C3CCC4=CC(=O)CCC4=C3C=C[C@@]21C` (some centres undefined) gave HT1080-NT tox 0%, DT40 TDP1 CPT inconclusive, HT1080 IDH1KD tx 4%, ELG1 repair inh 3%, DT40 TDP1 no CPT inconclusive and IL1B secr inh -20.
ClC1=C(Cl)C2(Cl)C(CBr)CC1(Cl)C2(Cl)Cl (centres undefined) was read as DT40 TDP1 CPT 6% and DT40 TDP1 no CPT -3%.
Screening COc1cccc(-n2c(=S)[nH]c3ccccc3c2=O)c1 returned HT1080-NT tox -6%, DT40 TDP1 CPT -1%, HT1080 IDH1KD tx -2%, ELG1 repair inh inconclusive, DT40 TDP1 no CPT inconclusive and IL1B secr inh 4.
`CCCCn1c(=O)c(C(=O)Nc2ccccc2F)c(O)c2ccccc21` gave HT1080-NT tox 5%, DT40 TDP1 CPT 11%, HT1080 IDH1KD tx 0%, ELG1 repair inh 10%, DT40 TDP1 no CPT inconclusive and IL1B secr inh 38.
For CN(C)CC1CCCCC1OC(=O)Cc1ccc(Cl)c([N+](=O)[O-])c1 (centres undefined) the results were HT1080-NT tox -3%, DT40 TDP1 CPT 3%, HT1080 IDH1KD tx 11%, ELG1 repair inh 6%, DT40 TDP1 no CPT -15% and IL1B secr inh -4.
Cc1nn(CC(C)C)c(Cl)c1C(=O)NC1CCC(C)CC1 (centres undefined) was read as HT1080-NT tox 16%, DT40 TDP1 CPT 7%, HT1080 IDH1KD tx 11%, ELG1 repair inh inconclusive, DT40 TDP1 no CPT -9% and IL1B secr inh 33.
`O=[N+]([O-])c1cccc2c([As](=O)(O)O)cccc12` gave HT1080-NT tox -14%, DT40 TDP1 CPT 35%, HT1080 IDH1KD tx 12%, ELG1 repair inh 5%, DT40 TDP1 no CPT -1% and IL1B secr inh -26.
`COc1ccc(C2=CC(c3ccc(OC)c(OC)c3)c3c(c4ccccc4oc3=O)O2)cc1OC` (centres undefined) gave HT1080-NT tox inconclusive, DT40 TDP1 CPT inconclusive, HT1080 IDH1KD tx inconclusive, ELG1 repair inh inconclusive, DT40 TDP1 no CPT inconclusive and IL1B secr inh 17.
Screening C=CC[C@@H](CC(=O)N[C@@H](CO)Cc1ccccc1)C(=O)NCCOC(=O)[C@@H](CC=C)Cc1ccc(F)cc1 returned HT1080-NT tox -2%, DT40 TDP1 CPT 8%, HT1080 IDH1KD tx 5%, ELG1 repair inh 0%, DT40 TDP1 no CPT -3% and IL1B secr inh 4.
O=C(CCl)NCC1CCCO1 (centres undefined) was read as HT1080-NT tox 1%, DT40 TDP1 CPT 0%, HT1080 IDH1KD tx 2%, ELG1 repair inh -4%, DT40 TDP1 no CPT -8% and IL1B secr inh 6.
CN(C(=O)Cc1ccc2c(c1)OCO2)C1CCCN(Cc2ccccc2F)C1 (centres undefined) was read as HT1080-NT tox -9%, DT40 TDP1 CPT inconclusive, HT1080 IDH1KD tx -2%, DT40 TDP1 no CPT inconclusive and IL1B secr inh -10.
Screening Clc1ccc(Cn2ccnc2)cn1 returned HT1080-NT tox -2%, DT40 TDP1 CPT 24%, HT1080 IDH1KD tx 6%, ELG1 repair inh -17%, DT40 TDP1 no CPT 5% and IL1B secr inh 15.
`CC(Cc1ccccc1)NCCn1cnc2c1c(=O)n(C)c(=O)n2C` (centres undefined) gave DT40 TDP1 CPT -29%[92.5 µM] and DT40 TDP1 no CPT inconclusive.
For COC(=O)C1=C(c2ccc(F)cc2F)C[C@@H]2CC[C@H]1N2C(=O)N1CCC(O)(c2ccc(Cl)cc2)CC1 the results were HT1080-NT tox -19%, DT40 TDP1 CPT 21µM*, HT1080 IDH1KD tx -1%, ELG1 repair inh inconclusive, DT40 TDP1 no CPT 18µM* and IL1B secr inh -78*.
Cc1c(O)c(O)cc2c1CC=C1[C@]3(C)CC[C@]4(C)CC[C@@](C)(C(=O)O)CC4[C@]3(C)CC[C@]12C (some centres undefined) was read as DT40 TDP1 CPT 7.3µM* and DT40 TDP1 no CPT 4.1µM*.
For COC(=O)C1=C(c2cc3ccccc3o2)C[C@@H]2CC[C@H]1N2C(=O)N1CCC(C)CC1 the results were HT1080-NT tox -14%, DT40 TDP1 CPT 4.6µM*, HT1080 IDH1KD tx -19%, DT40 TDP1 no CPT 2.9µM* and IL1B secr inh -1.
For COc1ccc(-c2ccc3n2Cc2cnnn2-c2ccccc2-3)cc1 the results were HT1080-NT tox -6%, DT40 TDP1 CPT inconclusive, HT1080 IDH1KD tx -2%, DT40 TDP1 no CPT inconclusive and IL1B secr inh -9.
